In PubChem BioAssay (NCATS):
Results filed as inconclusive are left out. The source made the active and inactive calls. Calls come from the whole dose curve; as a rule, active = well fitted inhibition curve with a large enough effect; inconclusive = small, poorly fitted or top-dose-only effect; inactive = flat fitted curve, though single readings scatter.

System: CRL-7250
Assay: qHTS assay to identify novel small-molecules to repurpose for Merkel cell carcinoma treatment (AID 1296009); note: nearly all actives have a fitted effect of over 60% in size
Conditions: MCC and control cell lines, CellTiter-Glo viability, 72 h; at 44.8 µM (top of the series) unless noted
In short: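 Dose-response viability screen; 72 hr exposure at 37 degree celsius; CellTiter-Glo added, 10 min room temperature, luminescence read; RLUs scaled between no-cell and DMSO wells.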

Row | Structure (SMILES) | outcome
1 | CC1(COc2ccc(CC3SC(=O)NC3=O)cc2)CCCCC1 (configuration not stated) | inactive
2 | CCCCOCCOC(=O)c1cccnc1 | inactive
3 | CC(C)c1ccc2oc3nc(N)c(C(=O)O)cc3c(=O)c2c1 | inactive
4 | CC(C)(C)C(=O)Oc1ccc(S(=O)(=O)Nc2ccccc2C(=O)NCC(=O)O)cc1 | inactive
5 | CC(C)OC(=O)OCOP(=O)(CO[C@H](C)Cn1cnc2c(N)ncnc21)OCOC(=O)OC(C)C | inactive
6 | CC(N=C(NC#N)Nc1ccncc1)C(C)(C)C (configuration not stated) | inactive
7 | CC(=O)N(CC(O)CO)c1c(I)c(C(=O)NCC(O)CO)c(I)c(C(=O)NCC(O)CO)c1I (configuration not stated) | inactive
8 | C[N+]1(C)[C@@H]2CC(OC(=O)[C@H](CO)c3ccccc3)C[C@H]1[C@@H]1O[C@@H]12 (some centres not stated) | inactive
9 | CCn1cc(C(=O)O)c(=O)c2cc(F)c(N3CCNC(C)C3)c(F)c21 (configuration not stated) | inactive
10 | O=C(O)Cn1c(=O)n(Cc2ccc(Br)cc2F)c(=O)c2ccc(Cl)cc21 | inactive
11 | CCCCCCn1c(=O)c2c(ncn2C)n(C)c1=O | inactive
12 | CNNCc1ccc(C(=O)NC(C)C)cc1 | inactive
13 | CC[C@]12CCCN3CCc4c(n(c5ccccc45)[C@@](O)(C(=O)OC)C1)[C@@H]32 | inactive
14 | C[C@@H]1C[C@H]2[C@@H]3C[C@H](F)C4=CC(=O)C=C[C@]4(C)[C@@]3(F)[C@@H](O)C[C@]2(C)[C@@]1(O)C(=O)CO | inactive
15 | COc1ccc2c(c1)c(CC(=O)OC/C=C(\C)CC/C=C(\C)CCC=C(C)C)c(C)n2C(=O)c1ccc(Cl)cc1 | inactive
16 | C/C(=N\O)[C@@H](C)NCC(C)(C)CN[C@H](C)/C(C)=N/O | inactive
17 | NS(=O)(=O)c1cc(C(=O)NN2C[C@H]3[C@H]4CCC(C4)[C@H]3C2)ccc1Cl | inactive
18 | CC(C(=O)O)c1ccc(C(=O)c2ccccc2)s1 (configuration not stated) | inactive
19 | NNC(=O)c1ccncc1 | inactive

Row | Structure (SMILES) | outcome
20 | Cc1cnc(NS(=O)(=O)c2ccc(N)cc2)nc1 | inactive
21 | Cc1onc(-c2ccccc2)c1-c1ccc(S(N)(=O)=O)cc1 | inactive
22 | COc1ccc2cc1Oc1cc3c(cc1OC)CC[N+](C)(C)[C@H]3Cc1ccc(cc1)Oc1c(OC)c(OC)cc3c1[C@@H](C2)[N+](C)(C)CC3 | inactive
23 | CC(=O)OCC(=O)[C@@]1(O)[C@H](OC(C)=O)C[C@H]2[C@@H]3CCC4=CC(=O)C=C[C@]4(C)[C@@]3(F)[C@@H](O)C[C@@]21C | inactive
24 | NS(=O)(=O)c1cc(Cl)c(Cl)c(S(N)(=O)=O)c1 | inactive
25 | COC(=O)CCCCC(CCSS/C(CCO)=C(\C)N(C=O)Cc1cnc(C)nc1N)SC(C)=O (configuration not stated) | inactive
26 | NC(N)=NS(=O)(=O)c1ccc(N)cc1 | inactive
27 | CC(CN(C)C)C(C)(O)Cc1ccc(Cl)cc1 (configuration not stated) | inactive
28 | Cc1[nH]cnc1-c1ccc(Cl)cc1 | inactive
29 | N#CCC(=O)NN | inactive
30 | CCC(C(=O)OCCN(CC)CC)c1ccccc1 (configuration not stated) | inactive
31 | Cc1cc(CC(=O)O)c(C)n1-c1ccc(Cl)cc1 | inactive
32 | O=C(O)c1ccc[n+]([O-])c1 | inactive
33 | O=C(O)c1cc(=O)[nH]c(=O)[nH]1 | inactive
34 | O=C1NCC2(CCN(CCc3ccccc3)CC2)O1 | inactive
35 | CCOC(=O)Oc1ccc(CCNC(=O)[C@H](CCSC)NC(C)=O)cc1OC(=O)OCC | inactive
36 | CC(=O)CC(c1ccccc1)c1c(O)c2ccccc2oc1=O (configuration not stated) | inactive
37 | Cc1ccccc1OCC(O)CO (configuration not stated) | inactive
